Source: PubChem BioAssay
ADAM10 inh: inhibits human ADAM10; O14672; recombinant ADAM10, EDANS/DABCYL FRET peptide cleavage, 3 h; inhibition, % at 7 µM; 0.62% of 370,000 active; AID 720582;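 active = inhibition above a per-campaign cutoff equal to the mean of compounds falling between control-based bounds plus 3 SD, cut at about 20% in these data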;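 also: 0% = DMSO wells while the 100% control is not disclosed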
PLCg1 inh: blocks human PLC-gamma1 enzyme activity; 0.84% of 370,000 active; purified PLC-gamma1, fluorogenic substrate, fluorescence; P19174; inhibition, % at 12.2 µM; in the data active = inhibition above about 9.5%
proKLK7 act: activates the human kallikrein-7 zymogen; 0.9% of 370,000 active; purified proKLK7, EDANS-DABCYL substrate fluorescence; 100% is mature enzyme control, 0% vehicle; AID 652039; P49862; activation, % at 7 µM;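 active = activation above the mean of all tested compounds plus 3 SD, computed per campaign excluding outliers beyond control limits, cut at about 13% in these data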
HGIII-sPLA2 inh: Blocks human group III sPLA2 activity. QFRET BODIPY PC-A2 liposome hydrolysis, fluorescence. inhibition, % at 12.2 µM. 0.56% of 370,000 active. Q9NZ20;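 active = inhibition above mean plus 3 SD of compounds lying within the high and low control bounds, cut at about 19% in these data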;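 also: 0% = median of test compound wells and 100% = no enzyme DMSO wells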
PLCb3 inh: blocks human PLC-beta3 enzyme activity; Q01970; Purified PLC-beta3, fluorogenic substrate, fluorescence; inhibition, % at 12.2 µM; 0.18% of 370,000 active; in the data active = inhibition above about 11%;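 also: 0% = median of compound wells on plate and 100% = full blocker control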
ADAM17 inh: ADAM17 inhibition, QFRET primary screen. AID 720648. 0.83% of 370,000 active. inhibition, % at 6.95 µM. recombinant ADAM17, EDANS/DABCYL FRET peptide cleavage;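 active = inhibition above the mean of compounds lying between control limits plus 3 SD, set per campaign, cut at about 8.5% in these data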;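 also: 0% = DMSO-only wells as the low control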
Target sequence (P78536 215-824 limits assumed): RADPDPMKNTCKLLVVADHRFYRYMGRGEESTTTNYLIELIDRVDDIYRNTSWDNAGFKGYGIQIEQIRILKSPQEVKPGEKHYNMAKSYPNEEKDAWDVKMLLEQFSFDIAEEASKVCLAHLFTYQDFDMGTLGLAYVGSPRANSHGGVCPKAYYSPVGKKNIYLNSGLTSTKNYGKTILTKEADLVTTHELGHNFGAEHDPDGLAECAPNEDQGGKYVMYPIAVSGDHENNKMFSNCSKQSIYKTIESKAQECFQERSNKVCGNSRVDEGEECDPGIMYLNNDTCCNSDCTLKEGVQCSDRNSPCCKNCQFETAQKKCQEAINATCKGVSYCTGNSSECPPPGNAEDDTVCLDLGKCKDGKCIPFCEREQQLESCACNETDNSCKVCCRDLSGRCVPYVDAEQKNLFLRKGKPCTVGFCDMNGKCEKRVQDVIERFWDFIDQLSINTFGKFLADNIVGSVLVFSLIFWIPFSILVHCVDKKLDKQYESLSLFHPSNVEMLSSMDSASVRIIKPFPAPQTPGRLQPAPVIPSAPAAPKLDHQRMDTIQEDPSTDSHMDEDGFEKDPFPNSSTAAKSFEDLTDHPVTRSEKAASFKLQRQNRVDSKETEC
ADAM10 counter: ADAM10 inhibition, counter-screen for ADAM17 exosite hits. AID 743256. shares compounds with ADAM17 inh. 47% of 2,900 active. recombinant ADAM10, EDANS/DABCYL FRET peptide cleavage, 3 h. inhibition, % at 6.95 µM;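 active = mean inhibition over the triplicate runs exceeds the activity threshold set in the earlier primary screen, cut at about 20% in these data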;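 also: 0% = DMSO wells and 100% = marimastat wells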
ADAM17 confirm: confirmation of inhibitors of human ADAM17; AID 743257; inhibition, % at 6.95 µM; recombinant ADAM17, EDANS/DABCYL QFRET peptide cleavage; shares compounds with ADAM17 inh; 65% of 2,900 active;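 active = mean inhibition across replicates above the hit cutoff set in the primary screen, cut at about 8.5% in these data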;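 also: 0% = DMSO wells and 100% = marimastat wells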
An asterisk follows results filed as active; / = no result given. This is a sample that favours compounds with a hit; in the whole collection about 3.4% have one here.

SMILES	ADAM10 inh	PLCg1 inh	proKLK7 act	HGIII-sPLA2 inh	PLCb3 inh	ADAM17 inh	ADAM10 counter	ADAM17 confirm
O=C(NCCNC(=O)C(F)(F)F)c1ccncc1	-2.7	3.2	0.1	3.9	3.3	-2.8	/	/
C=CCN(CC#CCN(C)C(=O)c1cccn1C(=O)OC(C)(C)C)Cc1ccc(OC)cc1OC	1.4	1.1	-0.2	6.0	0.9	3.5	/	/
COC(=O)c1sccc1NC(=O)CN(C)NS(=O)(=O)c1ccc(Cl)cc1	0.2	2.5	-0.2	1.4	1.4	-0.2	/	/
Cc1ccccc1OCc1nnc(SCC(=O)Nc2ccc3nc(SCC(=O)Nc4ccccc4)sc3c2)n1C	12.4	7.5	0.3	-10.0	5.9	10.7*	-43.4	-8.3
COc1ccc(/C=N/NC(=O)C(=O)/C=C2\NC3(CCCC3)Cc3ccccc32)cc1	9.9	-4.5	-2.8	12.7	-8.9	11.4*	8.9	8.4
CN[C@H]1C[C@H]2c3cc(-c4ccc5c(c4)OCO5)ccc3CCN2C[C@H]1[C@H](C)O	7.6	0.0	0.0	0.0	1.7	-2.2	/	/
O=c1c2cc3cccnc3nc2ncn1CCc1c[nH]c2ccccc12	-64.3	-24.2	-5.5	-7.4	-31.2	-19.1	/	/
COc1ccccc1NC(=O)Cn1nc(-c2ccc(Cl)cc2)c2ccccc2c1=O	14.0	-21.9	0.0	9.1	6.3	8.7*	14.0	14.3*
O=C(OC12CCCN(C1)/C(=C/c1cccnc1)C2)C1CCCCC1 (configuration not stated)	-4.2	-1.4	0.1	3.9	0.7	-0.5	/	/
Cc1ccc(S(=O)(=O)/N=C2/NC(=O)/C(=C/c3cc([N+](=O)[O-])ccc3O)S2)cc1	12.8	-184.0	0.5	-36.6	-290.9	8.6*	-2.2	1.1
O=C(NNc1ccccc1Br)C(=O)n1ccc2ccccc21	16.8	4.2	-0.1	-38.0	8.1	9.5*	-5.0	0.8
CSCCC(NC(=O)c1cccc(S(=O)(=O)N2CCOCC2)c1)c1nc2ccccc2[nH]1 (configuration not stated)	2.5	4.3	0.3	-6.4	-4.2	10.3*	13.6	6.9
CC(=O)NC(CC(=O)NC1CCCCCC1)c1ccccc1 (configuration not stated)	12.7	3.8	0.2	-0.1	6.7	2.6	/	/
COc1ccccc1-n1c(SCC(=O)Nc2ccccc2C)nc(O)cc1=O	13.4	0.5	0.8	-4.9	-2.1	0.4	/	/
Cc1ccc(-c2cc(C(=O)NN=Cc3cccc(OCc4ccccc4)c3)[nH]n2)cc1C	7.2	1.2	2.5	-5.8	-1.4	11.4*	14.8	12.1*
CCCCCC(=O)N1C[C@@H](n2cc(-c3ccc(F)cc3)nn2)[C@H](O)C[C@@H]1c1ccc(Cl)cc1	14.6	3.4	-0.1	-1.8	5.1	11.0*	28.7*	16.9*
CCOC(=O)N1CCN(C(=O)C[C@H]2C[C@@]3(C(=O)OC)C(=C[C@H](C(C)C)O[C@@H]3C3CC3)N(CCC3=CCCCC3)C2=O)CC1	1.6	0.2	0.6	-10.6	-0.2	0.0	/	/
COc1ccccc1NS(=O)(=O)c1cc(NC(=O)Nc2ccccc2)ccc1N1CCCCC1	12.8	3.3	-0.4	-34.9	4.9	8.8*	3.6	8.1
C[C@H](CO)N1C[C@H](C)[C@@H](CN(C)C(=O)CCC(F)(F)F)OCc2cn(nn2)CCCC1=O	4.9	2.8	-0.6	10.6	1.1	-1.8	/	/
O=C(NCc1ccccc1F)C1C2C=CC3(CN(Cc4ccccc4)C(=O)C13)O2 (configuration not stated)	-6.9	0.3	-0.2	9.1	-0.2	1.4	/	/
CC(=O)c1ccccc1OCC(O)CN1CCN(C(c2ccccc2)c2ccccc2)CC1 (configuration not stated)	11.2	8.6	0.1	-20.3	9.2	11.2*	5.7	3.1
COC(=O)CCCc1nc2ccccc2s1	8.7	1.3	0.8	0.7	2.0	1.3	/	/
Cc1cc(C)cc(C(=O)NCC(=O)OCC(=O)N2CCN(S(=O)(=O)c3ccc4ccccc4c3)CC2)c1	14.5	0.0	0.1	-40.2	-0.4	10.1*	26.3*	12.3*
O=C(NCC(=O)N(CC1CCCO1)C(C(=O)NC1CCCCC1)c1ccc(F)cc1)c1ccco1 (configuration not stated)	-2.3	3.0	-0.5	-5.8	0.8	-3.0	/	/
O=C(Nc1nnc([C@@H]2C[C@H](O)[C@@H](CO)O2)s1)Nc1ccc(F)cc1F	4.7	5.0	0.2	-3.6	2.7	10.3*	2.1	2.4
SMILES	ADAM10 inh	PLCg1 inh	proKLK7 act	HGIII-sPLA2 inh	PLCb3 inh	ADAM17 inh	ADAM10 counter	ADAM17 confirm
CCn1c(-c2ccccc2Cl)nn(CC(=O)Nc2cc(Cl)ccc2Cl)c1=S	6.5	1.3	0.6	-8.4	1.3	11.5*	5.0	5.1
COc1ccccc1CN(C)C[C@@H]1OCc2cnnn2CCCC(=O)N([C@H](C)CO)C[C@H]1C	0.4	1.1	0.0	-3.5	1.4	8.7*	-1.7	-1.0
COc1ccccc1OCCNC(=O)CN1C(=O)NC2(CCCC2)C1=O	-1.3	5.0	0.2	-1.5	-2.8	9.3*	7.7	8.1
COc1ccc(C=O)cc1-c1cc(C(C)=O)c2n(c1=O)CCC2	-3.5	-0.1	-1.0	6.6	0.3	-1.3	/	/
CCN(CC)S(=O)(=O)c1cc(NC(=O)C(C)N2CCc3ccccc32)ccc1C (configuration not stated)	17.9	1.2	-0.3	-16.3	3.4	10.1*	10.5	7.1
O=C(c1cscn1)N1CCC(Oc2cccnc2)CC1	-5.7	-0.7	-0.1	0.3	2.2	-4.4	/	/
CC(C)(C)c1ccc(C#C[C@@H]2C=C[C@H](O)[C@@H](COC(=O)Nc3ccccc3)O2)cc1	8.3	-0.3	1.0	-15.6	-3.3	3.9	/	/
COCCn1c(C)cc(C(=O)COC(=O)c2ccccc2Br)c1C	4.8	1.5	0.0	-6.7	-9.6	-4.8	/	/
O=C(c1ccc(Br)o1)N(Cc1ccccc1)Cc1ccccc1	1.8	-2.8	-0.2	0.4	-3.4	2.8	/	/
O=C(N[C@H]1C/C=C\C[C@@H](CC(=O)N(CCO)Cc2ccccc2)C(=O)NC[C@H](c2ccccc2)OC1=O)OCC1c2ccccc2-c2ccccc21	19.8	3.6	0.6	-20.7	9.3	17.2*	8.6	6.5
CS(=O)(=O)N(Cc1ccco1)CC(O)Cn1c2ccccc2c2ccccc21 (configuration not stated)	9.2	8.5	-0.1	-60.6	4.4	9.9*	3.6	4.6
